Inconclusive results are not listed. Calls of active or inactive are those of the source. Unless noted, the call rests on the fitted dose curve; in most records, active means well fitted curve in the direction sought with a large enough effect; inconclusive means small, poorly fitted or top-dose-only effect, or another doubt; inactive means no such curve, though single readings can be large; an effect the other way counts as inactive or inconclusive.
What was measured:
[1] = qHTS to identify inhibitors of the type 1 interferon - major histocompatibility complex class I in skeletal muscle: primary screen against the NCATS Mechanism Interrogation Plate v5.0 (MIPE) Libary (AID 1347411); further: nearly all actives have a fitted effect of over 65% in size; further: potency means the concentration at half of the fitted maximal effect
How it was run: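 HLA-B HiBit myoblasts, dexamethasone-free medium + 4 ng/ml IFN-b, 24 h compound, 11-pt 1:3 from 46 uM final. Readout: Nano-Glo HiBiT lytic luminescence after 10 min lysis, RT.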

[2] = Primary qHTS for inhibitors of nuclear receptor binding SET domain protein 2 (NSD2) in an isogenic RCH-ACV NSD2 p.E1099K mutant (9B) (AID 1645876); further: nearly all actives have a fitted effect of over 70% in size; further: potency means the concentration at half of the fitted maximal effect
[3] = Primary qHTS for inhibitors of nuclear receptor binding SET domain protein 2 (NSD2) in an RCH-ACV wild type WT cells (2C) (AID 1645877); further: nearly all actives have a fitted effect of over 70% in size; further: potency means the concentration at half of the fitted maximal effect
[4] = molecular target: Glutathione peroxidase 1 (Homo sapiens) (UniProt P07203); assay: Primary qHTS Assay for Inhibitors of Recombinant Selenoprotein Glutathione Peroxidase 1 (GPX1) (AID 1845191); further: nearly all actives have a fitted effect of over 65% in size
Sequence of Glutathione peroxidase 1 (Homo sapiens) (P07203 whole entry, looked up): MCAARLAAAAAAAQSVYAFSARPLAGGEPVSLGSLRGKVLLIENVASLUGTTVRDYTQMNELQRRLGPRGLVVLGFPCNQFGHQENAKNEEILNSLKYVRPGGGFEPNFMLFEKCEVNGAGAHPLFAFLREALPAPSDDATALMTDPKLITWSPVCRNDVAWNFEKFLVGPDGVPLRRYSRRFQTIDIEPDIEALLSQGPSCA
How it was run: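 GPX1 10 nM, GR 100 nM, GSH 1 mM, NADPH 0.5 mM, CHP 0.5 mM (final). 30-min cpd preincubation, RT. Ex340/Em450 read t=0, t=15 min.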

[5] = qHTS drug screen for cell cycle checkpoint inhibitors in PARPi-resistant BRCA-mutant ovarian cancer cell lines. (AID 1963452; calls by dose curve; further: potency means the concentration at half of the fitted maximal effect); conditions: PEO1/OlaR viability, CellTiter-Glo luminescence, 96 h; for Z-AUC: stronger effect = lower value
How it was run: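 PEO1, PEO4 and PEO1/OlaR ovarian cancer cells, 600 per well, exposed 96 h at 37C to a dilution series. Viability read by CellTiter-Glo luminescence, normalized to DMSO and empty wells; activity summarized as Z-AUC.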

[6] = molecular target: Phospholipid hydroperoxide glutathione peroxidase GPX4 (Homo sapiens) (UniProt P36969); assay: Primary qHTS Assay for Inhibitors of Recombinant Selenoprotein Glutathione Peroxidase 4 (GPX4) (AID 1845192); conditions: outcome: dose series up to 50 µM unless noted; further: nearly all actives have a fitted effect of over 65% in size
Sequence of Phospholipid hydroperoxide glutathione peroxidase GPX4 (Homo sapiens) (P36969 whole entry, looked up): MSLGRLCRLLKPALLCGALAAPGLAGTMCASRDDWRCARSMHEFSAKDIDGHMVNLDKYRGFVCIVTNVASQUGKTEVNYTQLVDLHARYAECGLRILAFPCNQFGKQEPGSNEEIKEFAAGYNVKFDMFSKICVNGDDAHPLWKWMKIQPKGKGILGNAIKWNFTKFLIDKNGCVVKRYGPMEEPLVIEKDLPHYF
How it was run: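 qHTS, GR-coupled: GPX4 200 nM + cpd 30 min RT → GSH 1 mM, NADPH 0.5 mM, GR 100 nM → CHP 0.5 mM start; fluor 340/450 at t0 and t15 min; no-enzyme wells as control.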

[7] = NCATS anti-infectives library activity on HEK293 viability as a counter-qHTS vs the C. elegans viability qHTS (AID 1745854)
How it was run: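 CellTiter-Glo luminescence, read on a CCD imager, scored viability of HEK293 cells after 24 hr compound exposure at 37C. Library tested in several concentrations, 1:5 steps, up to 41.7 uM; digitonin served as control.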

[8] = measured here: PEO1 parental Z-AUC

Row | SMILES | Potency [1] | Potency [2] | Potency [3] | Potency [4] | Z-AUC [5] | Z-AUC [5, 8] | Z-AUC ([5]; measured here: PEO4 Z-AUC) | Potency [6] | Potency [7] | Potency [5]
1 | CN1CCN(C(=O)c2ccc(-c3ccc4c(C=O)c(O)ccc4c3)s2)CC1 | 29.4 µM (active) | inactive | inactive | inactive | 1.23 (inactive) | 0.551 | 0.471 | – | – | –
2 | O=C(NCc1ccc(S(=O)(=O)c2cccc(C(F)(F)F)c2)cc1)c1cnc2[nH]ncc2c1 | inactive | 0.0132 µM (active) | 0.0263 µM (active) | inactive | -2.19 (inactive) | -2.73 | -2.28 | – | – | –
3 | O=C(O)CCNc1cc(N2CCc3ccccc3CC2)nc(-c2cccnc2)n1 | inactive | inactive | inactive | inactive | 1.21 (inactive) | 0.839 | 0.897 | – | – | –
4 | O=C(CCNC(=O)c1ccc(OC(F)(F)F)cc1)N[C@@H]1CCCc2ccccc21 | inactive | inactive | – | inactive | 1.15 (inactive) | 0.0965 | 0.626 | inactive | – | –
5 | O=C(Nc1cccc(C(F)(F)F)c1)c1cccc2cc(Oc3cc(CO)ncn3)ccc12 | inactive | inactive | – | inactive | -0.478 (inactive) | -0.0588 | -0.749 | inactive | – | –
6 | CN1C(N)=N[C@](C)(c2cc(NC(=O)c3ccc(F)cn3)ccc2F)CS1(=O)=O | inactive | inactive | – | inactive | 1.51 (inactive) | 0.477 | 0.848 | inactive | inactive | –
7 | O=C(Nc1ccc(OC(F)(F)Cl)cc1)c1cnc(N2CC[C@@H](O)C2)c(-c2ccn[nH]2)c1 | inactive | 16.6 µM (active) | – | inactive | -1.46 (inactive) | -0.874 | -0.386 | inactive | – | –
8 | CC[C@@]1(O)C(=O)OCc2c1cc1n(c2=O)Cc2c-1nc1ccccc1c2CCNC(C)C | 0.739 µM (active) | 0.0042 µM (active) | 0.0026 µM (active) | – | – | -2.94 | -1.65 | – | – | 0.0174 µM (active)
9 | C=CC(=O)N1CC(N2CCN(C(=O)CNc3cc(C4(C)CC4)c(Cl)cc3O)CC2)C1 | inactive | 23.5 µM (active) | – | inactive | -0.243 (inactive) | -0.485 | -0.295 | inactive | – | –
10 | CN1C(=O)[C@@H](NC(=O)c2cc(Cc3ccccc3)on2)COc2ccccc21 | inactive | inactive | – | inactive | 0.979 (inactive) | 0.721 | 1.08 | inactive | – | –
11 | O=C1Cc2cc(C(=O)NC3C[C@H]4CC[C@@H](C3)N4S(=O)(=O)CC3CCN(CCCC(F)(F)F)CC3)c(Cl)cc2N1 (stereo partly drawn) | inactive | inactive | – | inactive | -0.571 (inactive) | -0.873 | -0.957 | inactive | – | –
12 | CS(=O)(=O)c1ccc(-c2cnc(NCc3ccco3)n3cnnc23)cc1 | inactive | inactive | inactive | – | 1.04 (inactive) | 0.794 | 1.01 | – | – | –
13 | OC1CCC([C@H](O)C[C@H]2c3c(F)cccc3-c3cncn32)CC1 (stereo partly drawn) | inactive | inactive | inactive | – | -0.0426 (inactive) | 0.377 | 0.204 | – | – | –
14 | O=C(CCCCCCC(=O)N/N=C/c1ccc(N(c2ccccc2)c2ccccc2)cc1)NO | 18.6 µM (active) | 1.18 µM (active) | 1.48 µM (active) | – | 1.09 (inactive) | 0.912 | 0.729 | – | – | –
15 | CN1C(=O)N[C@H](Cc2c[nH]c3c(Cl)cccc23)C1=O | inactive | inactive | – | inactive | 0.358 (inactive) | 0.688 | 0.653 | inactive | – | –
16 | CCN1C(=O)CNc2ncc(-c3ccc(-c4ncn[nH]4)nc3C)nc21 | 2.94 µM (active) | 0.833 µM (active) | 0.742 µM (active) | – | 0.377 (inactive) | 0.759 | 0.275 | – | – | –
17 | Cc1cc(Nc2cc(N)ncn2)c(=O)n2c1C(=O)NC21CCCCC1 | inactive | 2.57 µM (active) | – | inactive | -0.649 (inactive) | 0.752 | 0.801 | inactive | inactive | –
18 | Fc1ccc(-c2csc3ncnc(NCc4ccc5c(c4)OCO5)c23)cc1 | inactive | 8.33 µM (active) | – | inactive | 0.367 (inactive) | 0.157 | 0.314 | inactive | – | –

Source: PubChem BioAssay (NCATS)
